Results taken from PubChem BioAssay (NCATS).
Values without a mark were called inactive. Calls follow the shape of the dose curve; as a rule, active = well fitted curve in the direction sought with a large enough effect; inconclusive = small, poorly fitted or top-dose-only effect, or effect the other way, or another doubt; inactive = no such curve, though single readings can be large or run the other way.

Assay: qHTS for Inhibitors of Cell Surface uPA Generation: Validation Assay (AID 493164);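 also: RAW 264.7 macrophage cells exposed to compound for 18 h; 0% is about no effect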
Conditions: mouse cells, plasminogen activation; series mostly up to 38.3 µM; activity change: at the top concentration
Text: NIH Chemical Genomics Center [NCGC]
NIH Molecular Libraries Probe Centers Network [MLPCN]
Assay Submitter (PI): Thomas Bugge
The overall objective of this project is to perform a quantitative high throughput screen (qHTS) to identify novel compounds that inhibit the generation of cell surface urokinase activity. The urokinase plasminogen activator (uPA) is one of the two primary endogenous systems that mediate plasminogen activation into plasmin. Members of this system, including uPA and its receptor (uPAR), are overexpressed in several malignant tumors. This system plays a major role in adhesion, migration, invasion and metastasis of cancer cells. Small molecule inhibitors of the uPA system will serve as probes to understand the molecular mechanisms of the uPA cascade and better understanding the microenvironmental circumstances that facilitate the activation of plasminogen by uPA, and finally may provide novel candidate agents for anticancer drug therapy.
[…] […] Upon inhibition of the uPA activation cascade, the subsequent cell surface uPA activity-dependent translocation of LF into the cytoplasm is inhibited. ATP-Lite is used to measure intracellular ATP concentrations, which remain increased if LF entry into the cytoplasm is inhibited. This validation assay was performed using a small set of validation compounds.
uPA assay protocol summary:
RAW 264.7 cells were maintained in DMEM medium (Invitrogen, Carlsbad, CA) at 37C under a humidified atmosphere containing 5% CO2 and 95% air. The medium contained 10% FBS, 1 mM sodium pyruvate and 50 U/ml penicillin/streptamycin (Invitrogen, Carlsbad, CA). All compounds were screened as 7-point titration from 2.45 nM to 38.3 uM final concentration. The assay was performed in 1536-well format plate as follows:
1.Dispensing RAW 264.7 cells into 1536-well, white walled tissue culture plates at a density of 4000 cells/well (4 uL).
2.Incubation at 37 C in a 5% CO2 incubator overnight.
3.Serially diluting compounds (1:5 serial dilution; 0.0024 uM to […] final concentration) in 23 nl DMSO.
5.Incubating the compound and reagent-treated plates for 18 hours at 37 C in a 5% CO2 incubator.
6.Adding ATP-Lite (3 ul).
7.Reading plates by ViewLux with an exposure length of 5 seconds.

SMILES	activity change [%]
CCCN(CCC)C1Cc2cc(OC)c(OC)cc2C1	-0.923
O=C1CC[C@@]2(O)C3Cc4ccc(O)c5c4C2(CCN3CC2CC2)[C@H]1O5 (stereo not given in full)	-1.3
CC(C)[C@@]1(NC(=O)[C@@H]2C[C@@H]3c4cccc5[nH]cc(c45)C[C@H]3N(C)C2)O[C@@]2(O)[C@@H]3CCCN3C(=O)[C@H](Cc3ccccc3)N2C1=O	0.454
Cc1o[nH]c(=O)c1CC(N)C(=O)O (stereo not given)	0.548
CCCn1c(=O)c2[nH]c(C3CCCC3)nc2n(CCCOC(=O)c2ccc(S(=O)(=O)F)cc2)c1=O	1.5
COc1ccc2[nH]c3c(c2c1)CCNC3	-0.0252
N#CCCN	-1.43
COc1ccc2c(c1)/C(=C/c1cnc[nH]1)C(=O)N2	1.89
O=C(O)c1cc[c]([Hg][Cl])cc1	1.35
N[C@@H](Cn1oc(=O)[nH]c1=O)C(=O)O	0.532
CCOC(=O)c1ncn2c1[C@@H]1CCCN1C(=O)c1cc(OC)ccc1-2	0.83
c1ccc2c(c1)[I+]c1ccccc1-2	1.75
CN1CCC(c2c[nH]c3ccc(O)cc23)CC1	-1.11
NC(=O)CI	0.526
COc1ccc(OC)c(C(O)C(C)N)c1 (stereo not given)	0.203
C/C(O)=C(\C#N)C(=O)Nc1cc(Br)ccc1Br	1.36
C[C@]12Cc3cn4c(nc3C=C1CCC1C2CC[C@@]2(C)[C@H]1CC[C@@]2(O)C#N)nc1ccccc14 (stereo not given in full)	2.05
CCCN1CCC[C@@H](c2cccc(O)c2)C1	-1.02
COC(=O)N1CCN(C(=O)Cc2ccc(Cl)c(Cl)c2)C(CN2CCCC2)C1 (stereo not given)	0.377
NCCc1ccc(S(=O)(=O)F)cc1	0.771

SMILES	activity change [%]
NNC(N)=O	-1.73
C[N+]1(C)CCc2cc3c(cc2[C@H]1[C@@H]1OC(=O)c2c1ccc1c2OCO1)OCO3	-0.813
C=CCN1C[C@@H](C)N([C@H](c2ccc(C(=O)N(CC)CC)cc2)c2cccc(OC)c2)C[C@@H]1C	-1.29
N[C@@H](Cn1ccc(=O)[nH]c1=O)C(=O)O	0.822
CC(=O)c1c(O)c(C)c(O)c(Cc2c(O)c3c(c(C(=O)/C=C/c4ccccc4)c2O)OC(C)(C)C=C3)c1O	3.03
Cc1c2ccncc2c(C)c2c1[nH]c1ccccc12	2.27
CN(C(=O)Cc1ccc(Cl)c(Cl)c1)C(CN1CCCC1)c1cccc(OCC(=O)O)c1 (stereo not given)	-0.701
NCC(CP(=O)(O)O)c1ccc(Cl)cc1 (stereo not given)	-0.61
CCCN(CCC)CCc1ccc(O)c(O)c1	-0.447
C#CCN[C@H](C)Cc1ccccc1	-0.947
CC(=O)OCC1=C(C(=O)O)N2C(=O)[C@@H](NC(=O)CCC[C@@H](N)C(=O)O)[C@H]2SC1	-0.964
Nc1ccc(CCN2CCN(c3cccc(C(F)(F)F)c3)CC2)cc1	1.38
C=CCN1CC[C@]23c4c5ccc(O)c4O[C@H]2/C(=N/NC(=O)c2ccccc2)CC[C@@]3(O)[C@H]1C5	0.0424
C[N+](C)(C)CCOC(=O)CBr	-0.961
NC(=O)c1cc(N2CC2)c([N+](=O)[O-])cc1[N+](=O)[O-]	1.17
CN1CCc2cccc(Cl)c2CC1	-1.28
CCNC(=O)[C@H]1O[C@@H](n2cnc3c(N)ncnc32)[C@H](O)[C@@H]1O	-0.104
NC(=O)c1ccc(OCC(O)CN2CC=C(c3ccc(F)cc3)CC2)cc1 (stereo not given)	-0.521
COc1ccc2c(c1)C13CCCCC1C(C2)N(C)CC3 (stereo not given)	-0.731
CN(N=O)c1ccc(O)c(O)c1	0.589
